Calb FLC = C. albicans growth inhibition with fluconazole, primary screen, CaCi-2 strain, Alamar Blue fluorescence; C. albicans CaCi-2 (fluconazole-resistant clinical isolate) + fluconazole, 48 h; growth inhibition, % (no concentration beside the values); 0.57% of 300,000 active; AID 1979, 2009;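 active = growth inhibition above about 58% in most replicates, limit read from the data, passing the limit was not always enough; inconclusive = exactly half the replicates above a set limit; inactive = most replicates below a set limit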;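 also: all wells also contain fluconazole at 8 µg/ml as a sub-toxic cotreatment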
Cardio protect = cardioprotection against H2O2-induced cell death, primary screen, uHTS, H9c2 cells, ATPLite luminescence; protection from H2O2 cell death, % at 20 µM; AID 588492, 2011; H9c2 cardiomyocytes, H2O2 injury protection, 2 h; 0.63% of 360,000 active;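 active = compounds giving at least 50% protection of heart cells from peroxide-induced death in the single-dose screen, raw or plate-pattern-corrected value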
Efflux pump inh = inhibitors of Candida efflux pumps in yeast, primary screen, S. cerevisiae, Nile Red, multiplex; S. cerevisiae Candida pump triplex; inhibition, % at 10 µM; 0.44% of 330,000 active;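 active = plate passing quality check with inhibition over a set limit, or well fluorescence over plate mean plus 4 SD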;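 also: Nile Red retained in pooled yeast measured as flow cytometry median fluorescence; higher means more Nile Red kept so more efflux inhibition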
Cl transport mod = KCC2 cotransporter modulators, thallium flux, primary screen, cell-based, HEK293 KCC2, FluoZin-2 fluorescence, MLSMR | Solute carrier family 12 member 5 (Homo sapiens), Q9H2X9 | KCC2 cells, thallium flux FluoZin-2 fluorescence | B-score of Tl+ flux slope (higher = more flux/activation; lower = inhibition) at 10 µM | 2.2% of 190,000 active | AID 1456, 2008;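 active = thallium flux slope and its plate-corrected score both differing from the plate sample mean at a set confidence after two filtering rounds, in either direction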;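 also: slope of fluorescence scaled to starting intensity during 10 to 20 s after thallium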
Target sequence (Q9H2X9 whole entry, looked up): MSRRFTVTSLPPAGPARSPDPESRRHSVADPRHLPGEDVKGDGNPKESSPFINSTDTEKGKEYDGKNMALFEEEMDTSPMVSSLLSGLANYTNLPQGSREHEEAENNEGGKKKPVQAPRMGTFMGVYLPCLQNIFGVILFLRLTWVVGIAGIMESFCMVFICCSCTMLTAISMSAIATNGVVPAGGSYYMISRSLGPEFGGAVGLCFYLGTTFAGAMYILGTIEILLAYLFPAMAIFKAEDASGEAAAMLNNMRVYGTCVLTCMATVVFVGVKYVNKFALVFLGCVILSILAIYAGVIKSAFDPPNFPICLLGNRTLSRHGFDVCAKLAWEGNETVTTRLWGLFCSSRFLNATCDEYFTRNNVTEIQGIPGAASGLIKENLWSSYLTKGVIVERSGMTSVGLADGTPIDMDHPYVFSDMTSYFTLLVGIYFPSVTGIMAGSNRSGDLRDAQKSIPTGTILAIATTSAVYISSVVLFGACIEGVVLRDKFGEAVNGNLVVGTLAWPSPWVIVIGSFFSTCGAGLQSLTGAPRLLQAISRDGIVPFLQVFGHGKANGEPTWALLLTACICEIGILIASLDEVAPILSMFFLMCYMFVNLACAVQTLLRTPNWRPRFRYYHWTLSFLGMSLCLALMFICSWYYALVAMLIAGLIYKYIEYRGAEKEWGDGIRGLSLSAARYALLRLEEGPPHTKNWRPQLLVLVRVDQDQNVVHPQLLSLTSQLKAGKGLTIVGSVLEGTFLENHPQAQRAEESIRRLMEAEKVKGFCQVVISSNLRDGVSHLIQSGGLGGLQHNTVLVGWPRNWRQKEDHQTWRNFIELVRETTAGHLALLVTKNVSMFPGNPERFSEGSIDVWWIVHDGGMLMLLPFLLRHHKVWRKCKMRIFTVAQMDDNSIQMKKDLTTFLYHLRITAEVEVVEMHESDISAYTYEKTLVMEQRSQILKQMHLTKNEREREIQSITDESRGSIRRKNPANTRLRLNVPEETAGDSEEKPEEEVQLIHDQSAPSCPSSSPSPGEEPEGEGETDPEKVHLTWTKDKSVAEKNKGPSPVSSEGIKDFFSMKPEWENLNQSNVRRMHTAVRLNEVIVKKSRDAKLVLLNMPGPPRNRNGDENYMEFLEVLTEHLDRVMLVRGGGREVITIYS
PHOSPHO1 inh = PubChem AID 1565; inhibition, % at 13.3 µM; Phosphoethanolamine/phosphocholine phosphatase (Homo sapiens), Q8TCT1; recombinant PHOSPHO1, absorbance phosphatase assay; 1.1% of 290,000 active; in the data active = inhibition above about 60%
KCC2 secondary = KCC2 modulators in sodium-free buffer, confirmation, cell-based, HEK293 KCC2, thallium flux, secondary assay; shares compounds with Cl transport mod; FluoZin2 fluorescence; stronger effect = higher value; normalised thallium flux (F/F0 slope) at 10 µM; 15% of 3,700 active; AID 1713, 2009;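 active = thallium flux slope above the same plate's solvent-only control mean plus 3 SD; inconclusive = the two replicate wells disagree; inactive = no significant difference from solvent-only control wells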
KCC2 bumet counter = thallium flux persisting under bumetanide in KCC2 cells, confirmation, counter-screen for KCC2 modulator project, cell-based, HEK293 KCC2, FluoZin2, secondary assay 3; shares compounds with Cl transport mod; HEK293-KCC2 + bumetanide/ouabain; stronger effect = higher value; normalized thallium flux at 10 µM; 49% of 3,700 active;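 active = thallium entry rate above the same plate's blocked-transporter control wells by more than 3 SD; inconclusive = the two repeat wells disagree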;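 also: raw slope of fluorescence over initial fluorescence between 10 and 20 s after thallium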
KCC2 secondary2 = KCC2 modulators without ouabain present, confirmation, cell-based, HEK293 KCC2, thallium flux, FluoZin2, secondary assay 2; shares compounds with Cl transport mod; thallium flux FluoZin2 fluorescence; actives lie on both sides; F/F0 rise rate, 10–20 s post-thallium; normalized thallium flux at 10 µM; 23% of 3,700 active;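 active = thallium flux slope more than 3 SD above or below the plate's solvent-only control mean, mostly below; inconclusive = the two repeat wells disagreed; inactive = no significant shift from solvent-only controls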
HEK293 Tl flux = thallium flux modulation in parental HEK cells, confirmation, counter-screen for KCC2 modulator project, cell-based, counterscreen 1; 46% of 3,700 active; HEK293 parental cells, thallium flux FluoZin2, ouabain; baseline-ratio fluorescence slope, 10–20 s after thallium; thallium flux rate (normalised fluorescence) at 10 µM; shares compounds with Cl transport mod;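 active = thallium flux rate significantly above the same plate's solvent-only control wells, beyond their mean plus 3 SD; inconclusive = the two replicate wells gave conflicting results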
KCC2 ouabain = KCC2 inhibitors and activators, ouabain retest, confirmation, HEK-KCC2 cells. AID 1717, 2009. HEK293-KCC2, thallium flux FluoZin2 fluorescence; bidirectional: low = inhibitor, high = activator. shares compounds with Cl transport mod. raw Tl+ flux slope (below DMSO = inhibition, above = activation) at 10 µM. 48% of 3,700 active;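 active = thallium flux slope beyond 3 SD from same-plate DMSO control mean in most replicates, usually higher, sometimes lower; inconclusive = repeat tests gave conflicting results; inactive = no significant difference from controls in most replicates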;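 also: slope of initial-normalized fluorescence between seconds 10 and 20 after thallium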
HEK293 Tl flux2 = native HEK Tl+ uptake effects, second counter-screen – HEK cells, counterscreen 2, counter-screen for KCC2 modulator project, confirmation. shares compounds with Cl transport mod. HEK293 parental, thallium flux FluoZin-2 fluorescence slope. thallium flux slope at 10 µM. 33% of 3,700 active. AID 1718, 2009;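 active = thallium flux slope above the same plate's solvent-control mean plus 3 SD in both duplicate wells; inconclusive = duplicate wells that disagreed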;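 also: run without ouabain in cells lacking the KCC2 cotransporter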
Of the large screens only hits and unclear results are named; the others gave an inactive call (follow-up assays come after a bar, where shown). Most compounds without a hit are left out; they make up all but 3.3% or so of the library.

COC(=O)Nc1ccc2c(c1)N(C(=O)CCN1CCN3CCCC3C1)c1ccccc1S2 (centres undefined)	PHOSPHO1 inh 66.2
Oc1ccc(CCc2ccccn2)cc1	none (no result: Calb FLC, Efflux pump inh, Cl transport mod, PHOSPHO1 inh)
Cc1ccc(-c2ccc(S(=O)(=O)NCC3CCCO3)cc2)cc1 (centres undefined)	Cl transport mod -4.89 | KCC2 secondary inactive | KCC2 bumet counter inactive | KCC2 secondary2 0.0265 | HEK293 Tl flux inactive | KCC2 ouabain inconclusive | HEK293 Tl flux2 inactive
C=CCNC(=S)Nc1sc2c(c1C(N)=O)CCCC2	Cl transport mod 8.27 | KCC2 secondary inactive | KCC2 bumet counter 0.0143 | KCC2 secondary2 inactive | HEK293 Tl flux 0.0117 | KCC2 ouabain 0.0282 | HEK293 Tl flux2 0.0111
O=C(NCCC(=O)N1CCc2ccccc21)c1ccco1	none (no result: Cl transport mod)
Cc1nc(NCc2cccnc2)c2c3c(sc2n1)CC(C)CC3 (centres undefined)	Cl transport mod 59 | KCC2 secondary 0.036 | KCC2 bumet counter 0.16 | KCC2 secondary2 0.038 | HEK293 Tl flux 0.097 | KCC2 ouabain 0.087 | HEK293 Tl flux2 0.034
O=C(C1CCCCCC1)N1CC[C@@H](N2CCC(O)CC2)[C@H](O)C1	none (no result: Cl transport mod)
O=C(NC(=S)Nc1ccccn1)c1ccc(-c2ccccc2)cc1	none (no result: Cl transport mod)
Cc1nn(-c2nc3ccccc3[nH]2)c(N)c1-c1ccccc1	Cl transport mod 2.6 | KCC2 secondary inactive | KCC2 bumet counter 0.012 | KCC2 secondary2 inactive | HEK293 Tl flux 0.011 | KCC2 ouabain inconclusive | HEK293 Tl flux2 0.014
Cc1ccc(CNC(=O)C(c2ccccc2)c2ccccc2)cc1	none (no result: Cl transport mod)
Cc1cccc(NC(=S)N/N=C2/CCCCc3ccccc32)c1	Cl transport mod 7.9 | KCC2 secondary inactive | KCC2 bumet counter 0.036 | KCC2 secondary2 0.046 | HEK293 Tl flux 0.042 | KCC2 ouabain 0.037 | HEK293 Tl flux2 0.024
C=CCNC(=S)N/N=C(\C)c1cccc(OC)c1	Cl transport mod 4.9 | KCC2 secondary 0.013 | KCC2 bumet counter 0.043 | KCC2 secondary2 inactive | HEK293 Tl flux 0.015 | KCC2 ouabain inactive | HEK293 Tl flux2 0.012
C/C(=N\NC(=S)NCc1ccccc1)c1ccc2ccccc2c1	Cl transport mod 6 | KCC2 secondary inactive | KCC2 bumet counter 0.019 | KCC2 secondary2 inactive | HEK293 Tl flux 0.0085 | KCC2 ouabain inconclusive | HEK293 Tl flux2 inactive
O=C(CNC(=O)C1COc2ccccc2O1)N/N=C\c1ccccc1Cl (centres undefined)	none (no result: Cl transport mod)
CCOc1ccc(/C=N/n2cc(-c3ccccc3)[nH]c2=S)cc1	Cl transport mod 28 | KCC2 secondary inconclusive | KCC2 bumet counter 0.057 | KCC2 secondary2 inactive | HEK293 Tl flux 0.026 | KCC2 ouabain 0.053 | HEK293 Tl flux2 0.012
Oc1ccc(-c2csc(-c3ccccc3)n2)cc1O	Cl transport mod -4.4 | KCC2 secondary inactive | KCC2 bumet counter inconclusive | KCC2 secondary2 inactive | HEK293 Tl flux inactive | KCC2 ouabain 0.021 | HEK293 Tl flux2 inactive
CN(C)c1ccc(-c2csc(C(O)(c3ccccc3)C(F)(F)F)n2)cc1 (centres undefined)	none (no result: Calb FLC, Efflux pump inh, Cl transport mod, PHOSPHO1 inh)
CCOC(=O)N1CCN(C(=O)c2cccc(-n3c(=S)[nH]c4cc(Cl)ccc4c3=O)c2)CC1	PHOSPHO1 inh 64 (no result: Cl transport mod) | KCC2 secondary inactive | KCC2 bumet counter 0.012 | KCC2 secondary2 inconclusive | HEK293 Tl flux 0.017 | KCC2 ouabain 0.025 | HEK293 Tl flux2 0.02
O=C(c1ccc(F)cc1)N1CCN(Cc2ccccc2)CC1	none (no result: Cl transport mod)
S=c1[nH]nc(COc2cccc(Cl)c2)n1Cc1ccccc1	Cl transport mod 20 | KCC2 secondary inactive | KCC2 bumet counter 0.028 | KCC2 secondary2 inactive | HEK293 Tl flux 0.015 | KCC2 ouabain inconclusive | HEK293 Tl flux2 0.012
O=C(N/N=C1\CCc2ccccc21)c1ccccc1O	none
COC(=O)CSc1cc(SCC(=O)OC)c(C#N)c(SCC(=O)OC)c1	Cl transport mod -3.2 | KCC2 secondary inactive | KCC2 bumet counter inactive | KCC2 secondary2 inactive | HEK293 Tl flux inconclusive | KCC2 ouabain inactive | HEK293 Tl flux2 inactive
COc1ccc(C(=O)c2ccc(OC)c(OC)c2)cc1OC	Calb FLC inconclusive (no result: Cl transport mod)
Cc1cc(C)c(S(=O)(=O)Nc2cccc3nsnc23)c(C)c1	Cl transport mod 23 | KCC2 secondary 0.018 | KCC2 bumet counter 0.074 | KCC2 secondary2 inactive | HEK293 Tl flux 0.041 | KCC2 ouabain 0.074 | HEK293 Tl flux2 0.019
CC(C)OC(=O)c1nn2c(C(F)(F)F)cc(-c3ccc(Br)o3)nc2c1Br	none (no result: Cl transport mod) | KCC2 secondary inactive | KCC2 bumet counter inactive | KCC2 secondary2 inactive | HEK293 Tl flux inactive | KCC2 ouabain inactive | HEK293 Tl flux2 inactive
Cc1nc(=S)n(-c2ccccc2)[nH]1	none
CC(/C=C/c1ccccc1F)=N\NC(=O)c1cccc(F)c1	none (no result: Cl transport mod) | KCC2 secondary inactive | KCC2 bumet counter 0.046 | KCC2 secondary2 0.042 | HEK293 Tl flux 0.026 | KCC2 ouabain 0.041 | HEK293 Tl flux2 0.028
